# Measured values from PubChem BioAssay (NCATS).
# Values joined by “and” are separate entries in the source; they are usually repeats but may differ in a detail not shown here. Identical values can stand only once. Results filed as inconclusive are left out. Unmarked numbers belong to inactive results. Active and inactive are the calls of the source. Unless noted, calls follow the shape of the full dose curve.
# Target: Androgen receptor (Homo sapiens) (UniProt P10275)
# Assay: qHTS assay for small molecule antagonists of androgen receptor signaling (AID 588516; active = well fitted curve in the direction sought with a large enough effect in the signal ratio, with a control signal flat, not every such curve was filed as active; the % refers to the signal ratio; also: % is scaled to controls: 0 for no effect and ±100 for the full control effect)
# Details: AR-UAS-bla HEK293, beta-lactamase ratio, antagonist mode, 16 h; series mostly up to 76.8 µM; activity change, negative = inhibition: at the top concentration
# How it was run: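 AR-UAS-bla GripTite HEK 293 cells (2000/well) treated with compound titrations plus 10 nM R1881 for 16 h at 37C. Beta-lactamase read by CCF4 FRET (460/530 nm); IC50 from Hill fits, normalized to R1881 and DMSO control wells.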
# Androgen receptor (Homo sapiens), sequence (P10275 whole entry, looked up): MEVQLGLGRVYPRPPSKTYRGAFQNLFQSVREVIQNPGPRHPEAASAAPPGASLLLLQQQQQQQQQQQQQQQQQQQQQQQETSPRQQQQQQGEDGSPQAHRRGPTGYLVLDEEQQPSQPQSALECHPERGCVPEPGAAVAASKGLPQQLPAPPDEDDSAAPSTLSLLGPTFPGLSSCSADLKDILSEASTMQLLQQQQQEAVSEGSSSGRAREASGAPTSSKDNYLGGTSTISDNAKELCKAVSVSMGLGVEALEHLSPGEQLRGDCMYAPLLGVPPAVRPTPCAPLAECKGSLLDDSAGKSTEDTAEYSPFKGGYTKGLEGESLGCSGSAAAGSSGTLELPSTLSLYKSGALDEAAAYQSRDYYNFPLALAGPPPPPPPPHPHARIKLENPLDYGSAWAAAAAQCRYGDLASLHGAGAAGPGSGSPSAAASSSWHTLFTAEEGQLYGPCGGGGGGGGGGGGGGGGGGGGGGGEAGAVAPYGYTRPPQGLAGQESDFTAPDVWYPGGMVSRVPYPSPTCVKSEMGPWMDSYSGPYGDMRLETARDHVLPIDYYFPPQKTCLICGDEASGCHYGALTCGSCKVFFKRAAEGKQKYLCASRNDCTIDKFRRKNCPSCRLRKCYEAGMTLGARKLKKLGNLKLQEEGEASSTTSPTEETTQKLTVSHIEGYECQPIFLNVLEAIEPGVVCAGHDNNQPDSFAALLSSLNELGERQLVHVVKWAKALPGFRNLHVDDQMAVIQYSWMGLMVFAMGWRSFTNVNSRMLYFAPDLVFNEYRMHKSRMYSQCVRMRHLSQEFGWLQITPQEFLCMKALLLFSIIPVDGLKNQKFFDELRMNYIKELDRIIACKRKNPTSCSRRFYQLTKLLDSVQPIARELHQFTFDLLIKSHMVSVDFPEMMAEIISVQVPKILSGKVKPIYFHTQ
Compound,outcome,"activity change, negative = inhibition"
CCCN(CCC)C(=O)SCC,inactive,
COc1ccc2nc(N)sc2c1,inactive,
C=Cc1ccccc1Cl,,12%
c1ccc2c(c1)c1cccc3ccc4cccc2c4c31,inactive,
Cc1cccc([N+](=O)[O-])c1C,inactive,
CC(C)=CCCC(C)CCO (stereo unspecified),inactive,
CCO,,24.4%
CCCCC(CC)CN (stereo unspecified),,-6.56%
c1ccc2c(c1)[nH]c1ccccc12,,1.99%

# Target: Bile acid receptor (Homo sapiens) (UniProt Q96RI1)
# Sequence (Q96RI1 whole entry, looked up): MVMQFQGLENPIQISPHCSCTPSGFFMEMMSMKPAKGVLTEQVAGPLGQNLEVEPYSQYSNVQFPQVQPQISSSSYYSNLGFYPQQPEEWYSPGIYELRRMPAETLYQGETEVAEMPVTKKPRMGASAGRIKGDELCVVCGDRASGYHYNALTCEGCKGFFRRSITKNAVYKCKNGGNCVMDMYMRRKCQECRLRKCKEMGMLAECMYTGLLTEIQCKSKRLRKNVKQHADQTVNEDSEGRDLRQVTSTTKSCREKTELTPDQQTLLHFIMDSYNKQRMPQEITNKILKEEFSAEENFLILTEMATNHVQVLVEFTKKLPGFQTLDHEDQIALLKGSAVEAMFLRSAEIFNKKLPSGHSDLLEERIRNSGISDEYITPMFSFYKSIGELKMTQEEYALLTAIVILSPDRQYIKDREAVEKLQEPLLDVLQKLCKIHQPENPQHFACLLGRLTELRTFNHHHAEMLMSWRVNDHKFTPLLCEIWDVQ
# Assay: qHTS assay for small molecule antagonists of farnesoid X receptor signaling (AID 588526); also: % is scaled to controls: 0 for no effect and ±100 for the full control effect
# Details: HEK293T FXR-UAS-bla, beta-lactamase ratio, antagonist mode; series mostly up to 76.7 µM; activity change, negative = inhibition: at the top concentration
# How it was run: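 Beta-lactamase reporter antagonist mode: HEK293T FXR-UAS-bla cells, titrated compound, CDCA stimulation, 16 h 37 C, CCF4 dye 2 h RT. Data normalized to CDCA 50 uM and DMSO; Hill-fit IC50.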
Compound,"activity change, negative = inhibition",outcome
C=Cc1ccccc1Cl,-2.14%,
c1ccc2c(c1)c1cccc3ccc4cccc2c4c31,,inactive
O=[N+]([O-])c1cccc(Cl)c1Cl,,inactive
CCO[Si](CCCN)(OCC)OCC,,inactive
CCO,-0.445%,
Nc1ccc(Cl)cc1Cl,,inactive
CN(C)C=O,,inactive
CCCCOCCO,,inactive

# Target: Glucocorticoid receptor (Homo sapiens) (UniProt P04150)
# Sequence (P04150 whole entry, looked up): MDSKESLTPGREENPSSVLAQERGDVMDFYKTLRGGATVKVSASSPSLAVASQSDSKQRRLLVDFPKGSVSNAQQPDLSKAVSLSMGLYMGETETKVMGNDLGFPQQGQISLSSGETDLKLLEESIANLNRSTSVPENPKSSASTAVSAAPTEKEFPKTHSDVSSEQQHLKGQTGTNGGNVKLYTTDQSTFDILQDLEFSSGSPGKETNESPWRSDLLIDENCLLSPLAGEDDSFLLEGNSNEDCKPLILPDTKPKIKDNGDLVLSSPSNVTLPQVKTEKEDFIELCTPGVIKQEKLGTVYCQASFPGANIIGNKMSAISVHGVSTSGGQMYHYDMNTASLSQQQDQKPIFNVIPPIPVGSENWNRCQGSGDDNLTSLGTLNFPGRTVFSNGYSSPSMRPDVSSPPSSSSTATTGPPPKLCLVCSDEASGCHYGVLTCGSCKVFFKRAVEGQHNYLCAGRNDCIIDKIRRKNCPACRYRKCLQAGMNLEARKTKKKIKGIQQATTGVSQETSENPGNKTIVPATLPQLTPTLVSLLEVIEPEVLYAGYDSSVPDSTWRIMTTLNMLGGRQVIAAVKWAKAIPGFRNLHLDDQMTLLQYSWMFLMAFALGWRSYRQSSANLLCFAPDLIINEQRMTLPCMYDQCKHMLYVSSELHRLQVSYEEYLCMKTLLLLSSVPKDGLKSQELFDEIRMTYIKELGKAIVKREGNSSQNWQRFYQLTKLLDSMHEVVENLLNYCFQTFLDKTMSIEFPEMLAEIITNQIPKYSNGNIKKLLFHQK
# Assay: qHTS assay for small molecule agonists of glucocorticoid receptor signaling (AID 588532; active = well fitted curve in the direction sought with a large enough effect in the signal ratio, with a control signal flat; the % refers to the signal ratio;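 also: 100% = dexamethasone at 0.1 µM and 0% = DMSO only wells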)
# Details: HeLa MMTV-bla, beta-lactamase ratio, agonist, 18 h; hits give high values; percent of dexamethasone control, DMSO zero
# How it was run: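 Using MMTV-bla HeLa cells in medium with 1% stripped FBS and 25 mM HEPES, compounds were titrated and incubated overnight-length (18 h). Beta-lactamase cleavage of CCF4 was quantified by dual-emission fluorescence.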
row,Compound,activation
1,CCCN(CCC)C(=O)SCC,1.32% and 12.8%
2,COc1ccc2nc(N)sc2c1,-7.22% and -9.63%
3,ClCCCl,-0.189% and 0.123% and 2.5%
4,CCC(O)OC(O)CC (stereo unspecified),1.96% and -2.19% and -0.591%
5,C=Cc1ccccc1Cl,-0.22%
6,c1ccc2c(c1)c1cccc3ccc4cccc2c4c31,2.22% and -5.73%
7,CCCCCCCCO,-2.22% and -1.08%
8,CC(C)=CCCC(C)CCO (stereo unspecified),0.913% and 4.62%
9,O=[N+]([O-])c1cccc(Cl)c1Cl,3.57% and 3.5%
